# Results as given in PubChem BioAssay (NCATS).
# Results filed as inconclusive are left out. Values without a mark were called inactive. Active and inactive are the calls of the source. The call rests on the fitted dose curve; in most records, active means well fitted inhibition curve with a large enough effect; inconclusive means small, poorly fitted or top-dose-only effect; inactive means flat fitted curve, though single readings scatter.
# What was measured:
# CRL-7250 = normal cell line; experiment: Cytotoxic Profiling of Annotated Libraries Using Quantitative High-Throughput Screening (AID 1296008); conditions: Five cell lines viability, CellTiter-Glo ATP luminescence, 48-72 h; max response: active compounds read low; further: potency means the concentration at half of the fitted maximal effect; on max response: on the % scale 0 is the no-effect control and ±100 the full control effect
# In short: (§1)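 Cytotoxicity was measured as CellTiter-Glo ATP luminescence, read after 10 min at room temperature. Compound treatment of the cells lasted 48 or 72 hr at 37 degrees Celsius in a qHTS format.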
# HaCat [1] = experiment: as above; conditions: Five cell lines viability, CellTiter-Glo ATP luminescence, 48-72 h; max response: active compounds read low
# In short: as §1
# NIH3T3 = experiment: as above; conditions: Five cell lines viability, CellTiter-Glo ATP luminescence, 48-72 h; max response: active compounds read low
# In short: as §1
# HACAT [2] = experiment: qHTS assay to identify novel small-molecules to repurpose for Merkel cell carcinoma treatment (AID 1296009); conditions: MCC and control cell lines, CellTiter-Glo viability, 72 h; at 44.8 µM (top of the series) unless noted
# In short: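 Cell viability, measured as CellTiter-Glo luminescence, was normalized between DMSO and no-cell wells. The cells had been exposed to 8- or 11-point compound dilutions for 72 hr at 37 degree celsius.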
# Further: nearly all actives have a fitted effect of over 60% in size.
structure (smiles),measurement,setting,value
COC(=O)c1cc(Br)cnc1N1CCC(NC2CCCCC2)C(O)C1 (stereo not drawn),outcome,CRL-7250,inactive
same,max response,HaCat [1],-7.79%
same,outcome,NIH3T3,inactive
Cn1cc(-c2ccc(S(=O)(=O)n3ccc(/C=C/C(=O)Nc4ccccc4N)c3)cc2)cn1,Potency,CRL-7250,9200 nM (active)
same,max response,HaCat [1],-149%
same,Potency,NIH3T3,4610 nM (active)
Cc1nnc(-c2ccc(-c3ccc(C(=O)Nc4ccc(O)c(N5CCN(C)CC5)c4)cc3)c(C)c2)o1,max response,CRL-7250,3.58%
same,outcome,HaCat [1],inactive
same,outcome,NIH3T3,inactive
same,outcome,HACAT [2],inactive
Clc1ccc(Cn2c(Cc3ccccc3)nc3ccccc32)cc1,max response,CRL-7250,-7.75%
same,outcome,HaCat [1],inactive
same,max response,NIH3T3,-0.247%
same,outcome,HACAT [2],inactive
O=C(COc1ccc2ccccc2c1Br)Nc1cccnc1,max response,CRL-7250,-18.6%
same,outcome,HaCat [1],inactive
same,max response,NIH3T3,-5.04%
same,outcome,HACAT [2],inactive
C[C@]12CC[C@@H]3c4ccc(O)c(O)c4CC[C@H]3[C@@H]1CCC2=O,max response,CRL-7250,-7.43%
same,outcome,HaCat [1],inactive
same,max response,NIH3T3,-17.9%
same,outcome,HACAT [2],inactive
CC(=O)NCc1cccc(OC[C@@H](O)CNCCc2ccc(NS(=O)(=O)c3ccccc3)cc2)c1,max response,CRL-7250,-6.68%
same,max response,HaCat [1],-3.13%
same,outcome,NIH3T3,inactive
Cc1onc(-c2ccccc2)c1C(=O)N1CCN(c2ccc([N+](=O)[O-])cc2Cl)CC1,max response,CRL-7250,-3.78%
same,outcome,HaCat [1],inactive
same,max response,NIH3T3,4.81%
same,outcome,HACAT [2],inactive
CCC(C)C(=O)O[C@H]1[C@H](O)[C@@]2(COC(C)=O)C(CC1(C)C)C1=CCC3[C@@]4(C)CC[C@H](O[C@@H]5O[C@H](C(=O)O)[C@@H](O)[C@H](O)[C@H]5O)[C@@](C)(CO)C4CC[C@@]3(C)[C@]1(C)C[C@@H]2O (stereo partly drawn),max response,CRL-7250,4.21%
same,outcome,HaCat [1],inactive
same,max response,NIH3T3,2.07%
same,outcome,HACAT [2],inactive [at 9.27 µM]
CN(C)C(=O)C(=O)c1cn(C)c2cc(Cl)c(C(=O)N3CCC(Cc4ccc(F)cc4)CC3)cc12,max response,CRL-7250,-5.29%
same,outcome,HaCat [1],inactive
same,max response,NIH3T3,1.98%
same,outcome,HACAT [2],inactive
CCCn1ncc(CN2CCCC(C(=O)c3cccc(OC(C)C)c3)C2)c1C (stereo not drawn),max response,CRL-7250,-26.8%
same,max response,HaCat [1],4.33%
same,max response,NIH3T3,-15.4%
CCCc1ccc(OCC(=O)N(Cc2nc(-c3cccnc3)no2)C(C)C)cc1,Potency,CRL-7250,23100 nM (active)
same,max response,HaCat [1],-2.41%
same,max response,NIH3T3,-9.24%
Cc1nc(Nc2ccc(F)cc2)nc(N2CCc3ccccc3C2C)c1C (stereo not drawn),max response,CRL-7250,-9.52%
same,outcome,HaCat [1],inactive
same,max response,NIH3T3,-20.5%
same,outcome,HACAT [2],inactive
COc1cc(C(C)C)c(Oc2cnc(N)nc2N)cc1I,max response,CRL-7250,-1.85%
same,max response,HaCat [1],-19.2%
same,max response,NIH3T3,-1.33%
O=C1c2ccc(Nc3ccc(F)cc3F)cc2CCc2ccc(OCC(O)CO)cc21 (stereo not drawn),max response,CRL-7250,-2.8%
same,max response,HaCat [1],0.902%
same,max response,NIH3T3,-2.95%
CN(C)c1ccc(NC(=O)NS(=O)(=O)c2ccc(Cl)cc2)cc1,max response,CRL-7250,-11.7%
same,outcome,HaCat [1],inactive
same,max response,NIH3T3,-5.53%
same,outcome,HACAT [2],inactive
C=C1/C(=C/C=C2\CCC[C@]3(C)[C@@H]([C@H](C)/C=C/[C@@H](C)C(C)C)CC[C@@H]23)C[C@@H](O)C[C@@H]1O,max response,CRL-7250,1.9%
same,outcome,HaCat [1],inactive; activator
same,Potency,NIH3T3,326 nM (active)
same,outcome,HACAT [2],inactive; activator
CN(C)C(CCOc1cccc2ccccc12)c1ccccc1 (stereo not drawn),max response,CRL-7250,-16.3%
same,outcome,HaCat [1],inactive
same,outcome,NIH3T3,inactive
same,outcome,HACAT [2],inactive
CC(=O)Nc1nc(C)c(-c2nc(N3CCCC(O)C3)no2)s1 (stereo not drawn),Potency,CRL-7250,8200 nM (active)
same,Potency,HaCat [1],4110 nM (active)
same,Potency,NIH3T3,18400 nM (active)
CC(C)(O)c1ccn2c(-c3ccc(F)c(-c4ccc(F)cc4C#N)c3)cnc2c1F,max response,CRL-7250,-19.9%
same,outcome,HaCat [1],inactive
same,max response,NIH3T3,-2.51%
same,outcome,HACAT [2],inactive
COc1cccc(-c2cc(F)ccc2C2Cc3nc(N)nc(C)c3C(=O)N2)n1 (stereo not drawn),Potency,CRL-7250,146 nM (active)
same,Potency,HaCat [1],46.1 nM (active)
same,Potency,NIH3T3,58 nM (active)
Fc1ccc(N2CCN(CCC3OCCc4ccccc43)CC2)cc1 (stereo not drawn),max response,CRL-7250,-11.3%
same,outcome,HaCat [1],inactive
same,max response,NIH3T3,-0.639%
same,outcome,HACAT [2],inactive
NC(=O)CCCSc1nc(N)nc(-c2c(Cl)cc3c4c(cccc24)COC3)n1,Potency,CRL-7250,1460 nM (active)
same,Potency,HaCat [1],291 nM (active)
same,Potency,NIH3T3,731 nM (active)
CC(C)(O)C1CC(=O)C2(C)C(CCC3(C)C(c4ccoc4)OC(=O)C4OC432)C12CCC(=O)OC2 (stereo not drawn),max response,CRL-7250,-9.62%
same,outcome,HaCat [1],inactive
same,outcome,NIH3T3,inactive
same,outcome,HACAT [2],inactive [at 17.4 µM]
COC(=O)C[C@H]1[C@]2(C)C3=C(C)[C@H](c4ccoc4)C[C@H]3O[C@@H]2[C@H](O)C2[C@](C)(C(=O)OC)C=CC(=O)[C@@]21C (stereo partly drawn),max response,CRL-7250,-6.81%
same,max response,HaCat [1],-7.74%
same,max response,NIH3T3,3.36%
CCC(CC)Nc1nc(C)c(-c2ccc(OC(F)(F)F)cc2OC)nc1OC,max response,CRL-7250,-15%
same,outcome,HaCat [1],inactive
same,max response,NIH3T3,0.268%
same,outcome,HACAT [2],inactive
